Test results from the OligoGym collection.

What follows are sequences tested against C8B (assay: pooled miR-30 sensor sort-seq; sequence = guide strand). Details: shRNA.
Also: reference of the scale not given here.

Sequence | sensor-assay potency score (higher = more potent)
TTAACTTTGATGATGGCTGGGT | 0.335
TAATATAGTGTTTGCCTCGATC | -0.751
AACACAGTCTTCGACTTCCTTG | -0.726
TTTGTCTTGTCTTACGTCTTCC | -0.213
TTTATTTTAAACAGCTTGCATG | -0.469
TTTAGTATGAGAGAATCGTTTG | -0.791
TATTTTAAAACCAAAACTGAAA | -1.26
TTCCTTCTGGAACTCCTCCAGT | -0.414
TAACACAGTCTTCGACTTCCTT | -0.392
TTGTTGACTGCATTTGACCCAA | -0.397
TAGCTTTCCACATTGTAGGGCT | 0.376
TTGCCCTTGCATGAACTCCAGG | -1.15
TTGACTTCCGCATGGTCTGTTG | -0.312
TTTGCCTACAGACACACCCAGA | -0.947
TAACTCTCTGAAGGAACTCGTA | -1.02
TTCTACAGTTTGCTTCATCTGA | -0.199
TTACACACCTTCCTGTCTGTGC | 0.539
TAGGGCTTCCTAAACCTCGTGT | 0.733
TAAAACCAAAACTGAAACCAGA | -0.722
TAGTATGAGAGAATCGTTTGGT | 0.49

What follows are sequences tested against C8orf37 in the same assay as above. Details: shRNA.

Sequence | sensor-assay potency score (higher = more potent)
TACATGATCTTCCTTAGTCCAT | -0.774
TTCTTCTTTATCAACTTTGCTT | -0.238
TCTTCTTTATCAACTTTGCTTT | -0.627
TTGCTTTGAGTTGATGAGGTAA | -0.541
TAAGACTGTCAAGATCATCTTC | 0.587
ATATTGTGCATAACATTGCTTT | -0.312
TTATAATACATGATCTTCCTTA | 0.582
TTAATTTGTGAAATTCTGGCAT | 0.766
TTGATGAGGTAAGATCAGCTAT | -0.469
TTTAACTGCTACAAGTTGGGGA | 0.583
TTAAATGTTTCTGTTGATCTGA | 0.482
TAATTTGTGAAATTCTGGCATG | -0.39

Each sequence was assayed against C8orf86 in the same assay as above. Details: shRNA.

Sequence | sensor-assay potency score (higher = more potent)
TTGTCTCTCTGTTCGCTGCTCA | 0.291
TAATTCAGGAGTTCTGGGCGGG | 0.0945
TTTGAAGAAACCACAGATGCGA | 0.17
TTCTAATCAACTCCTCAGCTGG | -0.81
ATTGCTTCTAATCAACTCCTCA | 0.067
TTGAAGAAACCACAGATGCGAG | -0.899
TTGGCTCTTTGGAACTGCCTGT | -0.109
TTGCTTCTAATCAACTCCTCAG | -0.327
